# This is part of a sample that, as a whole, favours compounds with a hit. Of some 83,000 tested, about 20% had one in any assay.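 In brief: 96-well plates, 48 h treatment, single concentration, percent growth endpoint.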 Unmarked numbers belong to inactive results. Activity calls are given as the source filed them. Rule for the calls: active = growth percent below 10; inactive = the rest.
# What was measured:
# Experiment in all cases: NCI-60 one-dose screen, 48 h (100 = growth as untreated, 0 = no growth, -100 = all killed)
# Conditions in all cases: 10 µM unless noted
# [1] = test system: DU-145 prostate
# [2] = test system: K-562 leukemia
# [3] = test system: MALME-3M melanoma
# [4] = test system: MDA-MB-231 breast
# [5] = test system: RXF 393 renal
# [6] = test system: SF-268 CNS
# [7] = test system: SF-295 CNS
# [8] = test system: SF-539 CNS
# [9] = test system: UACC-257 melanoma
# [10] = test system: M14 melanoma
# [11] = test system: HCT-15 colon
# [12] = test system: HT29 colon
# [13] = test system: SNB-75 CNS
# [14] = test system: SNB-19 CNS
# [15] = test system: U251 CNS
# [16] = test system: PC-3 prostate
# [17] = test system: SK-MEL-5 melanoma
# [18] = test system: UACC-62 melanoma
# [19] = test system: LOX IMVI melanoma
# [20] = test system: SK-MEL-28 melanoma
SMILES,growth [1],growth [2],growth [3],growth [4],growth [5],growth [6],growth [7],growth [8],growth [9],growth [10],growth [11],growth [12],growth [13],growth [14],growth [15],growth [16],growth [17],growth [18],growth [19],growth [20]
C=C1CC[C@@H]2C(C)(C)[C@@H](O)CC[C@@]2(C)[C@@H]1COc1ccc2ccc(=O)oc2c1,91.8%,53.3%,89%,89.4%,88.5%,78%,62.5%,86.1%,77.3%,80.4%,66.7%,64.3%,83.8%,85.8%,75.8%,49.7%,61.7%,55.1%,82.8%,92.3%
O=c1c2ccccc2c(=O)c2c1sc1c(=O)c3ccc(O)cc3c(=O)c12,-98.5% (active),-11.6% (active),-96.5% (active),-13.5% (active),-84% (active),-32.1% (active),-94.3% (active),-97.1% (active),-95.2% (active),-87.5% (active),-65.4% (active),-47.4% (active),-96.4% (active),-92% (active),-65.8% (active),-12.7% (active),-96.2% (active),-73.2% (active),-61% (active),-65% (active)
COc1ccc(N2CCN(C(=O)c3sc4nc(C)c(Br)c(C)c4c3N)CC2)cc1,104%,97.3%,-12.3% (active),84.2%,116%,89.1%,95.6%,91.8%,99.7%,99.3%,102%,102%,76.6%,98.9%,87.4%,81.9%,93.4%,89.2%,93%,104%
Cc1ccc(S(=O)(=O)N2CCC(=O)c3ccccc32)cc1,62%,40.2%,84.9%,72.9%,61%,80.2%,86.6%,55.1%,77.8%,62%,42.9%,68.4%,42.8%,69.4%,49.4%,74.8%,63.3%,67.7%,76.4%,80.3%
Nc1ncnc2c1N=C(c1ccc3c(c1)OCO3)CC(c1cccc(Nc3ccnc4cc(C(F)(F)F)ccc34)c1)N2 (stereo not given),87.3%,21%,84.3%,88.4%,80.5%,83.6%,87.6%,98.9%,74.9%,94.2%,70.8%,69.6%,76.9%,77.3%,37.4%,75.6%,84.6%,87.1%,51.8%,101%
CCN1CCN(c2cc(C)nc(N(CCNc3ccnc4cc(Cl)ccc34)Cc3ccc4c(c3)OCO4)n2)CC1,26.5%,-48.4% (active),-65.8% (active),-42.4% (active),-82.5% (active),7.14% (active),-63.5% (active),-71.2% (active),-59.9% (active),-66.5% (active),-28.8% (active),-37.9% (active),-75.3% (active),29.7%,-50.4% (active),20%,-95.8% (active),-32.2% (active),-80.3% (active),-65.6% (active)
O=S(=O)(Oc1ccc(Br)cc1)c1ccc(Cl)cc1,93.8%,108%,85.5%,117%,114%,99.2%,94.6%,110%,118%,94.3%,97.6%,99%,121%,103%,106%,91.7%,101%,98.6%,95.1%,103%
N=C(N)c1ccc(-c2ccc(-c3ccccc3)s2)cc1,29.5%,1.35% (active),97.2%,10.3%,78.7%,76.4%,40.6%,78.5%,103%,81.1%,-28.3% (active),-5% (active),108%,50.1%,9.73% (active),51.3%,95.5%,94.9%,-70.2% (active),113%
CC(C)N1C(=O)/C(=c2\sc3n(c2=O)C2C(NN=3)N(C)C(=O)N2C)c2ccccc21 (stereo not given),84.3%,27%,53.2%,90.9%,57.3%,74.9%,50.1%,49.2%,50%,44.9%,37.8%,31.3%,4.34% (active),61.9%,48.2%,55%,48.8%,33.4%,56.6%,64%
CCc1ccc(CCC(=O)Nc2ncc(Cc3cc(Cl)ccc3Cl)s2)o1,18.5%,9.71% (active),43.5%,28.6%,-32.5% (active),60.9%,6.84% (active),-6.72% (active),69.9%,6.6% (active),13%,2.01% (active),-12.1% (active),21%,21.7%,23.8%,25.2%,18.7%,30.2%,55.9%
O=C(Cn1nnc2ccccc21)N/N=C/c1c[nH]c2ccccc12,81%,15.2%,61%,52%,66.5%,57.5%,44.3%,51.9%,65.3%,19.7%,33.3%,13.1%,33.5%,41.3%,39.5%,61.7%,28.4%,23%,46.1%,72.5%
CCOC(=O)c1[nH]c2c(c1C)-c1[nH]c(=O)c(S(=O)(=O)c3ccccc3)cc1SC2,15.4% [100 µM],49.8% [100 µM],4.32% [100 µM] (active),25.6% [100 µM],-5.27% [100 µM] (active),21.8% [100 µM],8.44% [100 µM] (active),30% [100 µM],66.8% [100 µM],51.8% [100 µM],72.8% [100 µM],13.4% [100 µM],17% [100 µM],94.7% [100 µM],31.9% [100 µM],-29.5% [100 µM] (active),35.9% [100 µM],21.2% [100 µM],50% [100 µM],20.7% [100 µM]
CC/C(Cc1ccccc1)=C(\c1ccc(OCCCN(C)C)cc1)c1ccc(OC(=O)NCc2ccccc2)cc1,73.9%,-31.7% (active),41.8%,65.2%,80%,72.4%,110%,93%,83.4%,18.8%,4.38% (active),7.12% (active),69.4%,76.3%,35.7%,64.5%,74.4%,85%,15.5%,90%
C=C(C)[C@@H]1CC[C@]2(C(=O)N3CCN(C)CC3)CC[C@]3(C)[C@H](CC[C@@H]4[C@@]5(C)CC[C@H](OC(=O)c6ccccc6C(=O)O)C(C)(C)[C@@H]5CC[C@]43C)[C@@H]12,104%,102%,97.4%,96.9%,111%,92.8%,104%,97.6%,107%,99.3%,103%,109%,85.1%,95.4%,105%,91%,99.5%,101%,99.1%,105%
CN1CCN(CC(=O)Nc2ccc3ncnc(Nc4ccc(Oc5cccc(C(F)(F)F)c5)c(Cl)c4)c3c2)CC1,23.9%,-27.3% (active),-77.1% (active),-58.1% (active),-78.6% (active),11.3%,-44.7% (active),-84.5% (active),-56.1% (active),-86.5% (active),-12.2% (active),-19.2% (active),68.8%,28.5%,0.145% (active),42.9%,-58% (active),-28.8% (active),-94.6% (active),-89% (active)

# Source: PubChem BioAssay (NCI)
